# About 7,900 targets were measured; listed, in parts, are those with a hit and a random draw of the rest. About 0.6% of all pairs of compound and target were hits. A number with no mark means an inactive call.
# Legend:
# Test in all cases: log2 fold change, soluble protein after heating vs DMSO (PISA); higher = thermal stabilisation; K562 cells, 10 uM, 30 min; active = over 0.2 and 3.5 SD of the protein, either way, in both replicates (recomputed)
# [1] = compound: NC(=O)Nc1cc(-c2cccc(F)c2)sc1C(=O)N[C@H]1CCCNC1
# Method in brief: (§1)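 K562 cells (2×10^6 cells/mL) were treated with 10 μM compound for 30 min, and aliquots were heated for 3 min over 48°C-58°C. Pooled aliquots were extracted in PBS with 0.5% NP-40 at 4°C, and the supernatant after 21,000xg for 90 min was measured by TMTpro 16plex LC-MS/MS with channel sums equalised. Reported thermal stability, relative to control samples and from duplicates, is a log2 fold change.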
# [2] = compound: NC(=O)c1cnc(N[C@@H]2CCCC[C@@H]2N)nc1Nc1cccc(-n2nccn2)c1
# Method in brief: as §1
# [3] = compound: NC1(c2ccc(-c3nc4ccn5c(=O)[nH]nc5c4cc3-c3ccccc3)cc2)CCC1
# Method in brief: as §1
# [4] = compound: NCC(=O)Nc1ccc(-n2nc(C(F)(F)F)cc2-c2ccc3c(ccc4ccccc43)c2)cc1
# Method in brief: as §1
# [5] = compound: Nc1ccccc1NC(=O)c1ccc(CNC(=O)OCc2cccnc2)cc1 [entinostat]
# Method in brief: as §1
# [6] = compound: O=C(CCCCCCC(=O)Nc1ccccc1)NO [vorinostat]
# Method in brief: as §1
# [7] = compound: O=C(CCCCCCNC(=O)c1cnc(N(c2ccccc2)c2ccccc2Cl)nc1)NO [citarinostat]
# Method in brief: as §1
# [8] = compound: O=C(O)c1ccc2c(c1)nc(Nc1cccc(Cl)c1)c1ccncc12 [silmitasertib]
# Method in brief: as §1
# [9] = compound: O=C1NC(=O)C(c2cnc3ccccn23)=C1c1cn2c3c(cc(F)cc13)CN(C(=O)N1CCCCC1)CC2
# Method in brief: as §1
# [10] = compound: c1cc(OCCN2CCCCC2)cc(-c2n[nH]c3ccc(-c4nnc[nH]4)cc23)c1
# Method in brief: as §1
# Sequence of UniProt P52597 (P52597 whole entry, looked up): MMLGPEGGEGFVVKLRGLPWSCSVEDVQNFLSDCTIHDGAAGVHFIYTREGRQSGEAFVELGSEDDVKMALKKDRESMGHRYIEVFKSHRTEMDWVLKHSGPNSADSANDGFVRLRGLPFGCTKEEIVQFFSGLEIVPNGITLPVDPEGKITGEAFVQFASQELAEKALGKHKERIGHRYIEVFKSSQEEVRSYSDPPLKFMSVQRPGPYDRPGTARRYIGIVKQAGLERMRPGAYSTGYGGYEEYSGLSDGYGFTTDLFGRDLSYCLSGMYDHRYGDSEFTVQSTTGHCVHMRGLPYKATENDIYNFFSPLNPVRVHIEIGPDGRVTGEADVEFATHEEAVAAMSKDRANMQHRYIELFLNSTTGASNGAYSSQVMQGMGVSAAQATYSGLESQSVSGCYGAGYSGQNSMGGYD
# Sequence of UniProt P21333 (P21333 whole entry, looked up): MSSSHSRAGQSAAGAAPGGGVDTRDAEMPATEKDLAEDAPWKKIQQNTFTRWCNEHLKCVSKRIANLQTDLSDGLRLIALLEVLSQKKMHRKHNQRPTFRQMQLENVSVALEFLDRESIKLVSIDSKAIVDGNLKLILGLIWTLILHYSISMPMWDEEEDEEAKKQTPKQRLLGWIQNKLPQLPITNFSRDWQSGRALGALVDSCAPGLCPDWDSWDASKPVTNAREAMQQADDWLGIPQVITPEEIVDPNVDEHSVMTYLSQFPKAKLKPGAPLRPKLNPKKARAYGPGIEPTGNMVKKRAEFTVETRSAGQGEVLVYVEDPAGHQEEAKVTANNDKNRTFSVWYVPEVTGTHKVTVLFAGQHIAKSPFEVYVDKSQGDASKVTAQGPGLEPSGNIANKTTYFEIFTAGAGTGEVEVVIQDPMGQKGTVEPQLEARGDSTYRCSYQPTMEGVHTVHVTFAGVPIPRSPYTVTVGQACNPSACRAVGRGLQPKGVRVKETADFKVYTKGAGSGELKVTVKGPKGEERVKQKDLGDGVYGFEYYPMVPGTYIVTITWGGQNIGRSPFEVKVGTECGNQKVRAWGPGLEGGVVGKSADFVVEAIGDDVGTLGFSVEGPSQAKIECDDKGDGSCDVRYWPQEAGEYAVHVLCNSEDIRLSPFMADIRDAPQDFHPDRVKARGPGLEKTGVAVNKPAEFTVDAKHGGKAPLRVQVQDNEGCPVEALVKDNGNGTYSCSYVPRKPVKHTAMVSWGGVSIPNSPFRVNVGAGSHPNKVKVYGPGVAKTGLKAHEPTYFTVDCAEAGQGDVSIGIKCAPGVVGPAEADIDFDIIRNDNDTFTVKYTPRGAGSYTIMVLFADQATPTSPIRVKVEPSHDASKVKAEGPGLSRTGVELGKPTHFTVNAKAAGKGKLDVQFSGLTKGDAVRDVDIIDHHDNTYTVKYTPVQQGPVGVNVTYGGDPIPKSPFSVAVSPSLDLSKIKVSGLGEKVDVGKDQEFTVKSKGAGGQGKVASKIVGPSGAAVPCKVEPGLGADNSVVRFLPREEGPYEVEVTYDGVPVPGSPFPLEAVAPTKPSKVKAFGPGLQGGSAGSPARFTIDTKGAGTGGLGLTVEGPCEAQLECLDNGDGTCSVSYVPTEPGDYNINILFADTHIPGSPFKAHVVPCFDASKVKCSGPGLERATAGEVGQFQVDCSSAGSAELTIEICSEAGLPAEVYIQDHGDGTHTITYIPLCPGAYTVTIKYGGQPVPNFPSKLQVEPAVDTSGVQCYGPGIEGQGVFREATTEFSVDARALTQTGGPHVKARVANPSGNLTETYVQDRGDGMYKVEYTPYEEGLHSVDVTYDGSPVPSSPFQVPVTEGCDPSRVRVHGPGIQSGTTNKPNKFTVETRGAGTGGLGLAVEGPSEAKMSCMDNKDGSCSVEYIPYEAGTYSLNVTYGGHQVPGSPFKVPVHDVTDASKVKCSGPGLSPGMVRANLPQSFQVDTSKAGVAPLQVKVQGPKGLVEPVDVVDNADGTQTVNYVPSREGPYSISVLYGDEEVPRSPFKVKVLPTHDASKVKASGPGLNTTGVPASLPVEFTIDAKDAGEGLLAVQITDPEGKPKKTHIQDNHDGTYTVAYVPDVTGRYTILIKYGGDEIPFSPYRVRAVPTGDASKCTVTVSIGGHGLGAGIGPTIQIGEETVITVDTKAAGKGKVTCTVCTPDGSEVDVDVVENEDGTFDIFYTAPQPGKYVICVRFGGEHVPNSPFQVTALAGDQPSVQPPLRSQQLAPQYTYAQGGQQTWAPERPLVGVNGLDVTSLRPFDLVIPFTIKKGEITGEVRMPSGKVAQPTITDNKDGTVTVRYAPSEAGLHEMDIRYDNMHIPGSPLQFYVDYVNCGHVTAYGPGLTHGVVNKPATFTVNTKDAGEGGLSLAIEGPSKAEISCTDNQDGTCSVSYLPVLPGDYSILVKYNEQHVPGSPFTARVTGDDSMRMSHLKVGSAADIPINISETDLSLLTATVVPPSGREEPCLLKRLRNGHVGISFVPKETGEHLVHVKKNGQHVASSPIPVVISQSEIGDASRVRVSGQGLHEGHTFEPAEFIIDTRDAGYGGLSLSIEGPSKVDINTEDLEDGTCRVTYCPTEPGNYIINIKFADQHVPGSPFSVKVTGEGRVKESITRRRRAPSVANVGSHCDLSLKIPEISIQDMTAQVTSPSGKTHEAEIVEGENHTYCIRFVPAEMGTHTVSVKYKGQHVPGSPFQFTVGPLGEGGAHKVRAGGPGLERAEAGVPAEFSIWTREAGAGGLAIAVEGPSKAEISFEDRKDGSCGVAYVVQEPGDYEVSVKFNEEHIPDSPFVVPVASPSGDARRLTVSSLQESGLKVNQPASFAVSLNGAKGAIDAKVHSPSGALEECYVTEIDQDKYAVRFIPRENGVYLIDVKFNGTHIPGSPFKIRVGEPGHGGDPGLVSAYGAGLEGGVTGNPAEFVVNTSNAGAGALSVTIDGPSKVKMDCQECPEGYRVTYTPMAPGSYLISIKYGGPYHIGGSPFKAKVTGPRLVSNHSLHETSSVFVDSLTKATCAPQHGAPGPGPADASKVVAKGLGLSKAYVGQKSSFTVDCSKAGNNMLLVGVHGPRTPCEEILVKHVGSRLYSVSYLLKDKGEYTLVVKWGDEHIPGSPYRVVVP
# Sequence of UniProt Q6P3S6 (Q6P3S6 whole entry, looked up): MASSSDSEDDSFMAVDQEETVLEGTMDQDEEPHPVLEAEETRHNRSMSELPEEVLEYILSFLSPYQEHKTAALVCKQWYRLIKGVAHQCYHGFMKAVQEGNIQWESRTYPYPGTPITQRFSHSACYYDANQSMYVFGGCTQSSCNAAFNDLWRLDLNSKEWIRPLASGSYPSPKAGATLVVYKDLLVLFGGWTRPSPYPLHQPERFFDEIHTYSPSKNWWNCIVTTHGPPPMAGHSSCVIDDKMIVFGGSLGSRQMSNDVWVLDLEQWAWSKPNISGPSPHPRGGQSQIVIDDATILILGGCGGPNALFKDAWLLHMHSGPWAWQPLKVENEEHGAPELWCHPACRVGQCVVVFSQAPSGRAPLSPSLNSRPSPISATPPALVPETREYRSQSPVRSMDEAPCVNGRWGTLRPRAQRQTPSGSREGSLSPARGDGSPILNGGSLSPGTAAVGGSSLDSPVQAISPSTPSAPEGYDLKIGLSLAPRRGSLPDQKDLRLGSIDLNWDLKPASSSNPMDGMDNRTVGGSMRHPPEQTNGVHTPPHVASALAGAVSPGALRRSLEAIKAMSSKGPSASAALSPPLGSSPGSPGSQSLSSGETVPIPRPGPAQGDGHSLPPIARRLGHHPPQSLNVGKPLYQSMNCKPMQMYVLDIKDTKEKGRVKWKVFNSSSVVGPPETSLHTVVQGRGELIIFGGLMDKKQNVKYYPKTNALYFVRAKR
# Sequence of UniProt P00367 (P00367 whole entry, looked up): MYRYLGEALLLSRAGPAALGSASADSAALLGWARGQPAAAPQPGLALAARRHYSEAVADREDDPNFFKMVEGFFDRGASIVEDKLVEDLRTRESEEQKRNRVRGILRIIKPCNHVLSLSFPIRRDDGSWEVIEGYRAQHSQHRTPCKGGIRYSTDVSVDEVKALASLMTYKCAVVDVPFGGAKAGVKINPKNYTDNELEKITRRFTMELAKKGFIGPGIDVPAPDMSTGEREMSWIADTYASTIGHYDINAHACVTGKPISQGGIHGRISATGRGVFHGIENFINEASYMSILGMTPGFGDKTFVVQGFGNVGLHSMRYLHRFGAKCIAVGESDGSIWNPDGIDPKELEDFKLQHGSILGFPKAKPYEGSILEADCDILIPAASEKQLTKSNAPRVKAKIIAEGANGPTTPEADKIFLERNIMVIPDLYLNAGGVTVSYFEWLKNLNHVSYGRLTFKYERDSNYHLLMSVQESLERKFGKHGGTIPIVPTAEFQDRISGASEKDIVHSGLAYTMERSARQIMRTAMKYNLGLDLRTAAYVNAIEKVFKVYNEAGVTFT
# Sequence of UniProt P15260 (P15260 whole entry, looked up): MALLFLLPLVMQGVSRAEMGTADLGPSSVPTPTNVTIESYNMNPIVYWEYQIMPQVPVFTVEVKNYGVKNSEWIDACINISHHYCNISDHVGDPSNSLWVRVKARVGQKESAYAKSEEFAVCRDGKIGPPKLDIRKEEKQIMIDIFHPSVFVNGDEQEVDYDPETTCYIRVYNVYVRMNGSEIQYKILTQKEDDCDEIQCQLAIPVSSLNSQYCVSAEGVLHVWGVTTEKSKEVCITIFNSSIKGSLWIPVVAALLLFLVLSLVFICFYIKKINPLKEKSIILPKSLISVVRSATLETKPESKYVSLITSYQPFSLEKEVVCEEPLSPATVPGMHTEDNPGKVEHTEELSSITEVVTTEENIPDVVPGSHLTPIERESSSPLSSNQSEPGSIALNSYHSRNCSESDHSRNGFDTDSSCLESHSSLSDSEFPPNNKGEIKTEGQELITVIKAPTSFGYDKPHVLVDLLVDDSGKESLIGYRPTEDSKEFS
# Sequence of UniProt Q00688 (Q00688 whole entry, looked up): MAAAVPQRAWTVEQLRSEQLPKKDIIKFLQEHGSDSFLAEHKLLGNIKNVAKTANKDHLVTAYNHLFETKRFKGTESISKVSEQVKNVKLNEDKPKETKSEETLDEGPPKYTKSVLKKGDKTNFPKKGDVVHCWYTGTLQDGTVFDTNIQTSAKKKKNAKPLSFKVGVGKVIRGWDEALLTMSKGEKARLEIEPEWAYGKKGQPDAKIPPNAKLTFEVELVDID
Target,log2 fold change [1],log2 fold change [2],log2 fold change [3],log2 fold change [4],log2 fold change [5],log2 fold change [6],log2 fold change [7],log2 fold change [8],log2 fold change [9],log2 fold change [10]
FKBP3 (UniProt Q00688),0.042,0.019,0.02,0.037,0.016,0.007,0.009,-0.034,-0.02,0.054
HSD17B12 (UniProt Q53GQ0),-0.031,0.005,-0.049,0.066,-0.02,-0.014,0.14,0.037,-0.146,-0.082
GNB2 (UniProt P62879),-0.073,-0.012,0.022,-0.014,-0.037,-0.047,-0.01,0.028,-0.075,-0.049
FANCI (UniProt Q9NVI1),0.139,-0.069,-0.281 (active),-0.08,0.083,0.112,0.099,-0.089,0.033,-0.045
GLB1 (UniProt P16278),0.02,0.002,-0.097,-0.043,0.01,-0.065,0.005,0.021,-0.003,-0.044
HMGCR isoform 3 (UniProt P04035),0.184,-0.115,0.048,-0.022,0.082,-0.019,-0.175,-0.08,0.15,0.081
HIC2 (UniProt Q96JB3),-0.071,-0.06,0.016,0.101,-0.027,-0.027,-0.019,0.098,0.121,-0.233
H2AFX (UniProt P16104),0.054,0.245,0.441,0.041,0.132,0.216,-0.035,0.08,0.077,-0.083
GEMIN6 (UniProt Q8WXD5),0.066,0.015,-0.108,0.099,-0.005,-0.04,-0.12,0.015,-0.139,-0.106
GALK1 isoform 2 (UniProt P51570),0.357 (active),0.066,-0.087,0.141,0.171,0.094,0.111,-0.063,0.049,0.11
ICAM1 (UniProt P05362),0.016,0.109,0.087,0.008,-0.026,-0.008,0.024,-0.028,-0.07,-0.06
IFNGR1 (UniProt P15260),-0.116,-0.068,0.27,0.051,-0.123,0.058,0.014,0.055,-0.118,-0.086
HMG20A (UniProt Q9NP66),0,0.126,-0.054,-0.056,0.064,0.09,0.072,0.069,0,-0.167
GABARAPL1 isoform 2 (UniProt Q9H0R8),-0.051,-0.13,-0.252 (active),-0.134,-0.009,-0.028,0.038,-0.083,-0.049,0.021
GTF2A1 (UniProt P52655),-0.029,0.249,0.01,0.093,-0.116,-0.031,-0.035,0.004,-0.028,0.016
GATA1 (UniProt P15976),0.009,0.012,-0.018,0.059,-0.084,-0.164,-0.166,0.065,-0.039,-0.096
GSK3A (UniProt P49840),-0.02,0.014,-0.054,0.051,-0.03,-0.053,0.015,-0.004,0.454 (active),0.193
FRA10AC1 isoform 3 (UniProt Q70Z53),-0.069,0.114,-0.121,-0.077,0.019,0.065,0.08,0.129,-0.091,-0.232
FLNA (UniProt P21333),-0.069,-0.069,-0.093,-0.072,0.042,0.061,0.062,0.11,-0.002,-0.032
GLUD1 (UniProt P00367),-0.058,-0.014,-0.043,-0.032,-0.051,-0.061,-0.023,-0.095,0.082,0.052
GABPA (UniProt Q06546),-0.05,-0.057,-0.203,-0.042,0.108,0.138,0.139,-0.007,-0.13,0.008
FBL (UniProt P22087),0.095,0.165,0.455,0.067,-0.109,0.005,-0.109,0.232,0.13,-0.237
HIP1R (UniProt O75146),-0.032,-0.001,-0.138,0.014,0.027,0.069,0.022,0,-0.024,-0.005
GPAT4 (UniProt Q86UL3),-0.031,0.002,-0.012,-0.028,-0.107,-0.017,0.004,-0.005,-0.077,-0.068
GEMIN5 (UniProt Q8TEQ6),-0.011,-0.018,-0.133,-0.015,0.029,-0.046,-0.065,0.009,-0.057,-0.034
HDAC6 (UniProt Q9UBN7),0.002,-0.04,0.054,0.001,-0.053,0.86 (active),0.747 (active),0.009,0.004,0.064
GATD1 (UniProt Q8NB37),0.012,0.028,-0.037,-0.013,-0.084,-0.018,-0.031,-0.025,-0.673 (active),-0.031
FBXO42 (UniProt Q6P3S6),-0.048,-0.087,-0.176,0.061,-0.028,-0.03,-0.001,0.006,0.013,-0.026
HNRNPF (UniProt P52597),-0.015,0.014,-0.11,-0.027,0.137,0.154,0.07,0.074,-0.104,-0.048
GGT7 (UniProt Q9UJ14),-0.034,0.04,-0.076,0.288 (active),-0.081,0.062,0.058,-0.009,-0.061,0.002

# Reference: the supplement of paper PMC10849652
